Data from PubChem BioAssay (NCATS).
The other results are listed elsewhere or left out. Records with an inconclusive call do not appear. Unmarked numbers belong to inactive results. Activity calls are given as the source filed them. The call rests on the fitted dose curve; in most records, active means well fitted inhibition curve with a large enough effect; inconclusive means small, poorly fitted or top-dose-only effect, or effect the other way; inactive means no such curve, though single readings can be large or run the other way.

Experiment: qHTS Assay for Inhibitors of Fructose-1,6-bisphosphate Aldolase from Giardia Lamblia: Giardia lamblia growth inhibition (AID 2785);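 further: trophozoites exposed to compound for 48 h at 37 °C; nearly all actives have a fitted effect of over 70% in size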
Conditions: Giardia lamblia trophozoite growth inhibition; series mostly up to 57.5 µM; activity change, negative = inhibition: at the top concentration
Source text: NIH Chemical Genomics Center [NCGC]
NIH Molecular Libraries Probe Production centers Network [MLPCN]
Assay Provider: Osnat Herzberg, University of Maryland
The objective of this project is to obtain compounds that inhibit Giardia lamblia growth. G. lamblia is a human pathogen which afflicts impoverished nations; it is the most common cause of outbreaks of diarrhea in the United States. During the course of our study of potential drug targets in Giardia, we have identified the Class II (Zn2+ functions in electrophilic catalysis) fructose-1,6-bisphosphate aldolase (FBPA) as an excellent candidate for drug targeting. FBPA is a key glycolytic pathway enzyme, essential for G. lamblia survival. The human FBPA belongs to the Class I aldolases, which have a different substrate binding site structure and a radically different catalytic mechanism (employing a lysine-Schiff base intermediate). Therefore, affinity-based or mechanism-based inhibitors of the Giardia FBPA are expected not to interfere with the catalytic function of the human FBPA.
A glyceraldehyde-3-phosphate dehydrogenase/triose phosphate isomerase/NAD/arsenate coupled assay was adapted to the 1536-well HTP format for use in the primary screen. This was done by coupling it to a diaphorase/resazurin/resorufin reaction that can be monitored by fluorescence (excitation, 544 nm; emission, 590 nm). Compounds identified in this screen will be further evaluated by coupling the glycerol-3-phosphate/triose phosphate isomerase/NADH assay to a phenazine methosulfate/tetranitroblue tetrazolium color reaction. False positives due to the dehydrogenases and diaphorase inhibition will be eliminated, and selectivity assay will triage inhibitors of mammalian triose phosphate isomerase and the Class I FBPA. G. lamblia FBPA inhibitors identified by the in vitro analyses will be examined for growth inhibition of Giardia trophozoites, and for cytotoxicity in human cells.
This assay addresses whether hits in the primary screen can inhibit growth of giardia lamblia trophozoites.
Trophozoites of the G. lamblia isolate WB (33) were grown at pH 7.0 in modified TYI-S-33 medium. Detachment of trophozoites for preparation of inocula was achieved by chilling the cultures on ice for 20 min.
2uL/well media was dispensed per well into 1536-well white solid-bottom plates using a Multidrop Combi dispenser (Thermo Scientific). Subsequently, 23 nL/well compound solutions or DMSO controls were dispensed to the assay plates containing media via a pintool workstation (Kalypsys, San Diego) to avoid the potential contamination to the compound source plates. Unless otherwise noted, Giardia trophozoids suspended in media were dispensed as 100 cells/well in 4uL volumes. The plates were covered with plastic low-evaporation lids, individually sealed in Type A Bio-Bags and incubated at 37C for 48 hours. Following incubation, 4uL/well of ATPlite reagent was dispensed with a Multidrop Combi dispenser. The assay plates were briefly centrifuged at 1000 RPM and luminescence signal was detected on a ViewLux plate reader (PerkinElmer) after 20 min incubation at room temperature.
Keywords: Fructose-bisphosphate aldolase, FBPA , Giardia lamblia , Giardia, HTS, Inhibitors
On the % scale 0 is the no-effect control and ±100 the full control effect; potency means the concentration at half of the fitted maximal effect.

SMILES	activity change, negative = inhibition	Potency
CNC(=S)N/N=C/c1ccc(N2CCOCC2)s1	-8.92% [at 10.4 µM]	
Cc1cnc(NC(=O)c2ccccn2)s1	-23.9% [at 10.4 µM]	
COc1ccc(N=Nc2c(-c3ccc(OC)cc3)[nH]oc2=O)cc1	-15.5%	
Cc1cccc(-c2nnc(SCC(=O)O)n2Cc2ccccc2)c1	6.79% [at 10.4 µM]	
COc1ccc(CN2CCN(Cc3ccc(OC)c(OC)c3OC)CC2)cc1	6.68% [at 10.4 µM]	
CC(C)(c1ccccc1)c1ccc(OCCN2CCCC2)cc1	-13.4%	
Cc1csc(NC(=O)CN2CCCCCC2)n1	1.38% [at 10.4 µM]	
CC(=O)NC1CCN(CC(=O)Nc2nccs2)CC1	-10.3% [at 10.4 µM]	
Cc1cc(C)n(-c2ccc(Cl)c(C(=O)O)n2)n1	26.5%	
COc1ccc(Cl)cc1C(=O)NNC(=O)c1nc2nc(C)cc(C)n2n1	-17.9%	
Clc1cccc(CN2COc3c(cc(Cl)c4cccnc34)C2)c1	-13.7%	
COC(=O)CC1=NN(c2nc(C)cc(C)n2)C(=O)C1	4.58% [at 38.3 µM]	
COc1ccc(C(=O)NC(=S)N2CCCCC2c2cccnc2)cc1OC (stereo not given)	-19.9%	
Cc1cc(C)nc(N/N=C/c2ccc([N+](=O)[O-])o2)n1		3.16 µM (active)
O=c1nc(N/N=C/c2ccco2)cn[nH]1	-5.51%	
CN1CCN(CCCCOc2ccccc2-c2ccccc2)CC1	45.3%	
CSc1n[nH]c(=S)n1N	10.6%	
CCN(CC(=O)Nc1ccc(S(=O)(=O)N2CCCC2)cc1)CC(=O)Nc1cccc(OC)c1	-24.9%	
Cc1ccc(OCCCCc2c(C)n[nH]c2C)cc1	7.15% [at 10.4 µM]	
CN1CCCc2cc(C#N)c(=O)[nH]c21	27.9%	

SMILES	activity change, negative = inhibition	Potency
Cn1nnc(NC(=S)NC(=O)c2ccccc2)n1	-3.64% [at 38.3 µM]	
C=CCNC(=S)/N=c1/ccccn1Cc1ccccc1	3.99% [at 10.4 µM]	
COc1cc(CN2CCN(Cc3ccc(C)cc3)CC2)c([N+](=O)[O-])cc1OC	-29.9%	
O=C(Nc1nnc(-c2ccco2)o1)c1ccc(S(=O)(=O)N2CCOCC2)cc1	7.93% [at 10.4 µM]	
Cc1nc(N2CCOCC2)sc1C(=O)NN	13.6%	
Cc1cccc(C)c1OCCN1CCOCC1	14.9% [at 10.4 µM]	
C=CCc1cc(C)ccc1OCCCn1ccnc1	5.83% [at 10.4 µM]	
CN(C)CCOc1ccc(Cl)cc1C(C)(C)C	-6.56% [at 10.4 µM]	
Cc1nc2ccc(NC(=S)N3CCC(C)CC3)cc2nc1C	-1.02%	
O=[N+]([O-])c1cc([N+](=O)[O-])c2cccnc2c1O	25.3%	
CCN(CC(=O)NC(=O)NCc1ccccc1)Cc1nc2ccccc2c(=O)[nH]1	-29.8%	
COCCN(C(=S)Nc1ccccc1OC)C1CCN(C(C)C)CC1	9.74%	
COc1ccc(OC)c(Nc2nc(-c3ccc(O)c(O)c3)cs2)c1	-10.8% [at 10.4 µM]	
O=C1CCCN1CCCNC(=S)Nc1ccc(F)c(Cl)c1	-14.2%	
Cn1c(=O)[nH]c(=O)c2c1[nH]c(=S)n2Cc1ccccc1	4.88% [at 10.4 µM]	
O=S(=O)(c1ccc(NC(=S)NN=C(C2CC2)C2CC2)cc1)N1CCOCC1	-9.73% [at 10.4 µM]	
Cc1cc(C)c2c(=O)[nH]c(SCC(=O)Nc3ccc(Br)cc3)nc2n1	-5.41%	
COc1ccccc1CN1CCN(Cc2cc(OC)c(OC)cc2OC)CC1	59.3%	
O=C(CN1C(=O)COc2ccccc21)Nc1ccc(F)cc1	-19.4% [at 38.3 µM]	
Cc1nnc(N/N=C/c2ccccn2)[nH]c1=O		25.1 µM (active)
